In PubChem BioAssay (NCI) one finds growth data, which are given here for 38 compounds.

Structures are written as SMILES. This is part of a sample that, as a whole, favours compounds with a hit. Of some 83,000 tested, about 20% had one in any assay.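 The endpoint reported here, percent growth, reads 100 for growth as untreated, 0 for no net growth and -100 for all cells dead.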 Values without a mark were called inactive. Active and inactive are the calls of the source. How the source made its calls: active means growth percent below 10; inactive means the rest.

In the first experiment the test system is SR leukemia. The experiment in a line: NCI-60 one-dose screen, 48 h (100 = growth as untreated, 0 = no growth, -100 = all killed). The note with it: 10 µM.
Regarding `COc1ccc(-c2cc3c(nn2)-c2ccccc2C3=O)cc1`, the growth is -21.8% (active).

In the case of `CCCCC(=O)c1ccc(OC)cc1`, the growth was 92.2%.

`N=c1c(C(=O)OCc2ccccc2)ncc(CCl)n1O`: the growth is 82.6%.

`CCOC(=O)c1ccc(Nc2sc(C(=O)c3cccc([N+](=O)[O-])c3)c(N)c2C#N)cc1`: the growth is -28.3% (active).

`COC(=O)c1ccccc1N(C)C`: the growth is 78.2%.

On to `CC1(C(=O)O)NC(C(=O)O)Cc2c1[nH]c1ccccc21` (stereo unspecified), for which the growth was 92.8%.

Regarding `NCCC(=O)c1ccc(Cl)cc1`, the growth was 93.8%.

With `CC(=O)/C(Cc1ccccc1)=N/O`, the growth was 81.8%.

As for `Cc1cccc(CO)c1`, the growth was 109%.

As for `CC1(C)/C(=C\CO)C2CCC1C2` (stereo unspecified), the growth is 97.8%.

With `CC1C(=O)c2ccccc2CC1C(=O)O` (stereo unspecified), the growth was 95.8%.

As to `CC12CC3CC1C(C(=O)O2)C3C(=O)O` (stereo unspecified), the growth was 93.1%.

Turning to `CC(C)CCOC(=O)c1ccccc1`, the growth is 107%.

As for `O=C1C[C@H](c2ccccc2)[C@H](c2ccccc2)C1`, the growth was 99.2%.

Consider `O=c1cc(-c2ccccc2)oc2c1ccc1ccccc12`, for which the growth is 67.3%.

As for `O=C(CCl)N1CCN(C/C=C/c2ccccc2)CC1`, the growth was 23.1%.

With `COC(=O)c1cccnc1`, the growth was 104%.

`CC(=O)NCc1cc(C)c(C)cc1C`: the growth was 97.6%.

On to `C#CCSc1nnnn1-c1ccc(Br)c(C)c1`, for which the growth was 74.4%.

Regarding `C=CCNC(=O)c1ccc(OC)cc1`, the growth is 110%.

On to `O=C1Cc2ccccc2C(=O)O1`, for which the growth is 79.3%.

Consider `Cc1ccccc1C1N=C2Oc3ccccc3C=C2C(=O)N1` (stereo unspecified), for which the growth is 45.2%.

As to `C/C(=C\c1cc(Cl)ccc1OCC(=O)O)[N+](=O)[O-]`, the growth is 113%.

With `Cc1cc(Cc2cc(C)c(N)cc2N)c(N)cc1N`, the growth is 55.2%.

As for `CC1Cc2ccccc2O1` (stereo unspecified), the growth is 100%.

Turning to `Cc1cc(C)cc(NCCC#N)c1`, the growth was 107%.

As for `OCC(O)C(O)C(O)C(O)/C=N/O` (stereo unspecified), the growth was 102%.

For the compound `O=c1cc(-c2ccccc2)[nH]c(=S)[nH]1`, the growth is 91.9%.

`Nc1nc(N)c(N=Nc2ccc(C(=O)O)cc2)c(N)n1`: the growth is 109%.

Take `c1ccc(CN2COc3c(ccc4c3OCN(Cc3ccccc3)C4)C2)cc1`: the growth was 5.08% (active).

Take `CCOC(=O)C1=C(Nc2ccc(Br)cc2)C(=O)N(CC)C1`: the growth is 97.7%.

With `CC(C)=CC(=O)OC(=O)C=C(C)C`, the growth is 94.7%.

As to `O=C(O)C(c1ccccc1)C(O)c1ccccc1` (stereo unspecified), the growth is 94.6%.

With `O=C(CN1CCNCC1)N1CCOCC1`, the growth was 82.6%.

In the case of `Nc1ccc(N)c([N+](=O)[O-])c1`, the growth was 115%.

For `CCOC(=O)c1coc(C(=O)OCC)c1C(=O)OCC`, the growth was 113%.

For the compound `COC(=O)/C=C/C(=O)NC(N)=O`, the growth is 95.9%.

`O=[N+]([O-])c1ccc(N=Nc2ccccc2)cc1`: the growth was 97.9%.

The test system of a further experiment is RPMI-8226 leukemia. The description is as above. To be noted: 10 µM.
With `COc1ccc(-c2cc3c(nn2)-c2ccccc2C3=O)cc1`, the growth is 27.2%.

Regarding `CCCCC(=O)c1ccc(OC)cc1`, the growth is 99.8%.

For `N=c1c(C(=O)OCc2ccccc2)ncc(CCl)n1O`, the growth was 76.8%.

`CCOC(=O)c1ccc(Nc2sc(C(=O)c3cccc([N+](=O)[O-])c3)c(N)c2C#N)cc1`: the growth was -3.9% (active).

On to `COC(=O)c1ccccc1N(C)C`, for which the growth was 100%.

As to `CC1(C(=O)O)NC(C(=O)O)Cc2c1[nH]c1ccccc21` (stereo unspecified), the growth is 95.4%.

Regarding `NCCC(=O)c1ccc(Cl)cc1`, the growth was 110%.

As for `CC(=O)/C(Cc1ccccc1)=N/O`, the growth was 97.5%.

Consider `Cc1cccc(CO)c1`, for which the growth was 114%.

Regarding `CC1(C)/C(=C\CO)C2CCC1C2` (stereo unspecified), the growth is 91.6%.

`CC1C(=O)c2ccccc2CC1C(=O)O` (stereo unspecified): the growth was 110%.

Turning to `CC12CC3CC1C(C(=O)O2)C3C(=O)O` (stereo unspecified), the growth is 108%.

Turning to `CC(C)CCOC(=O)c1ccccc1`, the growth is 118%.

Consider `O=C1C[C@H](c2ccccc2)[C@H](c2ccccc2)C1`, for which the growth was 83.2%.

`O=c1cc(-c2ccccc2)oc2c1ccc1ccccc12`: the growth was 77.8%.

For the compound `O=C(CCl)N1CCN(C/C=C/c2ccccc2)CC1`, the growth is 90.5%.

Consider `COC(=O)c1cccnc1`, for which the growth was 106%.

As to `CC(=O)NCc1cc(C)c(C)cc1C`, the growth was 88.1%.

Take `C#CCSc1nnnn1-c1ccc(Br)c(C)c1`: the growth was 62.1%.

Regarding `C=CCNC(=O)c1ccc(OC)cc1`, the growth is 92.4%.

Consider `O=C1Cc2ccccc2C(=O)O1`, for which the growth is 93.4%.

For `Cc1ccccc1C1N=C2Oc3ccccc3C=C2C(=O)N1` (stereo unspecified), the growth was 95.4%.

`C/C(=C\c1cc(Cl)ccc1OCC(=O)O)[N+](=O)[O-]`: the growth is 81.5%.

In the case of `Cc1cc(Cc2cc(C)c(N)cc2N)c(N)cc1N`, the growth is 92.8%.

As for `CC1Cc2ccccc2O1` (stereo unspecified), the growth was 109%.

For the compound `Cc1cc(C)cc(NCCC#N)c1`, the growth was 106%.

As to `OCC(O)C(O)C(O)C(O)/C=N/O` (stereo unspecified), the growth was 94.9%.

Take `O=c1cc(-c2ccccc2)[nH]c(=S)[nH]1`: the growth is 89.6%.

On to `Nc1nc(N)c(N=Nc2ccc(C(=O)O)cc2)c(N)n1`, for which the growth was 95.1%.

Turning to `c1ccc(CN2COc3c(ccc4c3OCN(Cc3ccccc3)C4)C2)cc1`, the growth is 21.9%.

As to `CCOC(=O)C1=C(Nc2ccc(Br)cc2)C(=O)N(CC)C1`, the growth is 99.7%.

For the compound `CC(C)=CC(=O)OC(=O)C=C(C)C`, the growth was 109%.

`O=C(O)C(c1ccccc1)C(O)c1ccccc1` (stereo unspecified): the growth is 101%.

For the compound `O=C(CN1CCNCC1)N1CCOCC1`, the growth is 99.3%.

Take `Nc1ccc(N)c([N+](=O)[O-])c1`: the growth was 98.8%.

Consider `CCOC(=O)c1coc(C(=O)OCC)c1C(=O)OCC`, for which the growth is 126%.

With `COC(=O)/C=C/C(=O)NC(N)=O`, the growth is 103%.

As to `O=[N+]([O-])c1ccc(N=Nc2ccccc2)cc1`, the growth is 98%.
